In the library only some 7.9% were active in any assay of this set; here they are far more common.
HT1080 IDH1KD tx = HT-1080 IDH1 knockdown cell toxicity (counter line). HT-1080 IDH1 knockdown viability, ATP luminescence, 48 h. Potency, µM (titrated, usually from 46.1 µM), usual class: cytotoxic. 360,000 tested, 2% active. AID 686971
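IDH1KD HT-1080 cells, 750/well, RPMI + 5% FBS; compound pinned after 2 h settling; 48 h, 37 °C; CellTiter-Glo luminescence; % activity normalised to DMSO and no-cell wells; curves fitted, classed by r2 and efficacy.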
KB-V1 cytotox = KB-V1 MDR subline cytotoxicity | KB-V1 MDR cells viability, CellTiter-Glo, 72 h | Potency, µM (titrated, usually from 46.1 µM), most hits filed as cytotoxic | 400,000 tested, 3.4% active; also: nearly all actives have a fitted effect of over 60% in size
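qHTS viability screen in drug-selected KB-V1 MDR cells: 72 h compound treatment at 37 degrees C, ATP luminescence end point.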
MCF10A rerep = induces DNA re-replication in MCF 10a normal breast cells; MCF 10A DNA re-replication, Hoechst nuclear intensity, 48 h; Potency, µM (top dose mostly 46.1 µM), usual class: activators; 350,000 tested, 2.9% active; AID 624296; also: nearly all actives have a fitted effect of over 50% in size
SW480 rerep = induces DNA re-replication in SW480 colon adenocarcinoma cells; AID 624297; 340,000 tested, 1.8% active; SW480 DNA re-replication, Hoechst DNA content imaging, 48 h; Potency, µM (doses to about 46.1 µM), usual class: activators; also: nearly all actives have a fitted effect of over 55% in size
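250 cells/well; 23 nL cpd via pin tool; 48 hr, 37 C, 5% CO2; Hoechst 40 min; imager read of total nuclear intensity, ex 405/em 500-530 nm.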
HT1080-NT tox = kills 2HG-producing HT-1080-NT fibrosarcoma cells; HT-1080-NT fibrosarcoma viability, CellTiter-Glo ATP luminescence, 48 h; Potency, µM (highest dose often 46.1 µM), actives largely listed as cytotoxic; 360,000 tested, 1.6% active; AID 686970;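 also: NT is the 2HG producing partner of a matched IDH1 knockdown line; nearly all actives have a fitted effect of over 55% in size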
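750 cells/well, RPMI + 5% FBS; 2 h settle, compound pin-transfer, 48 h at 37 degrees C. CellTiter-Glo 10 min RT, luminescence. Normalized to DMSO and media-only wells.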
KB-3-1 tox = kills parental KB-3-1 adenocarcinoma cells; 400,000 tested, 1.4% active; Potency, µM (titrated, usually from 46.1 µM), hits mostly cytotoxic; KB-3-1 viability, CellTiter-Glo ATP luminescence, 72 h; also: nearly all actives have a fitted effect of over 60% in size
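Screening of KB-3-1 cells (DMEM, 10% FBS, phenol-red free) ran from lowest to highest compound concentration; after 72 h at 37 °C viability was read luminescently and curves fitted.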
Hits are given with their value; [ ] = dose if it differs, or a comment. Calls follow the shape of the dose curve; as a rule, active = well fitted curve in the direction sought with a large enough effect; inconclusive = small, poorly fitted or top-dose-only effect, or another doubt; inactive = no such curve, though single readings can be large; an effect the other way counts as inactive or inconclusive.

What do the screens show for `COc1cccc(-c2nnc3sc(C4CCCCC4)nn23)c1`?
HT1080 IDH1KD tx: inactive; KB-V1 cytotox: 3.7µM; MCF10A rerep: inconclusive; SW480 rerep: inactive; HT1080-NT tox: inactive; KB-3-1 tox: inconclusive

What do the screens show for `C(=C\c1ccccc1)/CN1CCN(C(c2cc3ccccc3o2)c2nnnn2C2CCCC2)CC1` (stereo not given)?
HT1080 IDH1KD tx: inactive; KB-V1 cytotox: inactive; HT1080-NT tox: inactive; KB-3-1 tox: inconclusive

What do the screens show for `O=C(COc1ccccc1Cl)Nc1ccc(OCc2cc(=O)n3ccsc3n2)cc1`?
KB-V1 cytotox: inconclusive; KB-3-1 tox: inactive

How did CCSc1nc(-c2ccccc2)c(C#N)c(=O)[nH]1 do in these assays?
HT1080 IDH1KD tx: inactive[9.24 µM]; KB-V1 cytotox: inactive; MCF10A rerep: 7.3µM; SW480 rerep: inactive; HT1080-NT tox: inactive; KB-3-1 tox: inactive

Results for O=C(Nc1ccc2c(c1)CCC2)C1CCN(c2c3c(nc4ncnn24)CCC3)CC1 ?
HT1080 IDH1KD tx: inconclusive; KB-V1 cytotox: inconclusive; MCF10A rerep: inactive; SW480 rerep: inactive; HT1080-NT tox: inconclusive; KB-3-1 tox: inconclusive

What do the screens show for `Nc1c(C(=O)OCC2CCCO2)c2nc3ccccc3nc2n1-c1ccc2c(c1)OCCO2` (stereo not given)?
HT1080 IDH1KD tx: inactive; KB-V1 cytotox: inactive; MCF10A rerep: inconclusive; SW480 rerep: inactive; HT1080-NT tox: inactive; KB-3-1 tox: inactive

What do the screens show for `CN(C)S(=O)(=O)c1ccc(C(=O)Oc2cc(=O)[nH]c3ccccc23)cc1`?
HT1080 IDH1KD tx: inactive; KB-V1 cytotox: inactive; MCF10A rerep: 6.5µM; SW480 rerep: inactive; HT1080-NT tox: inactive; KB-3-1 tox: inactive

What do the screens show for `CCS(=O)(=O)c1ncc(Cl)c(C(=O)Nc2ccc(S(=O)(=O)N3CCCC(C)C3)cc2)n1` (stereo not given)?
HT1080 IDH1KD tx: 4.6µM; KB-V1 cytotox: 5.8µM; MCF10A rerep: 2.6µM; SW480 rerep: 7.3µM; HT1080-NT tox: 2.6µM; KB-3-1 tox: 3.7µM

How did COc1ccccc1Cc1c(-c2ccco2)nc2c3ccccc3ccn12 do in these assays?
HT1080 IDH1KD tx: inconclusive; KB-V1 cytotox: inconclusive; HT1080-NT tox: inconclusive; KB-3-1 tox: inactive

How did O=C(COc1ccccc1)Nc1ccc(S(=O)(=O)N2CCCCCC2)cc1 do in these assays?
HT1080 IDH1KD tx: inactive; KB-V1 cytotox: 16µM; MCF10A rerep: inactive; SW480 rerep: inactive; HT1080-NT tox: inactive; KB-3-1 tox: inactive

How did CCOc1ccc(S(=O)(=O)Nc2ccc(O)c(Sc3ncn[nH]3)c2)cc1 do in these assays?
HT1080 IDH1KD tx: inactive; KB-V1 cytotox: inactive; MCF10A rerep: inactive; SW480 rerep: inactive; HT1080-NT tox: inactive; KB-3-1 tox: inactive

How did O=c1cc(O)c2c(=O)n(Cc3ccccc3)c3ccccc3c2o1 do in these assays?
HT1080 IDH1KD tx: inactive; KB-V1 cytotox: 6.5µM; MCF10A rerep: inconclusive; SW480 rerep: inactive; HT1080-NT tox: inactive; KB-3-1 tox: inactive

What do the screens show for `Cc1cc(C)c(NC(=O)c2c(C)nn(-c3ccc(F)cc3)c2-n2cccc2)c(C)c1`?
KB-V1 cytotox: inactive; KB-3-1 tox: inconclusive

What do the screens show for `CN1CCN(c2ccc(NC(=O)COc3cccc4ccccc34)cc2)CC1`?
HT1080 IDH1KD tx: inactive; KB-V1 cytotox: inactive; MCF10A rerep: inactive; SW480 rerep: inactive; HT1080-NT tox: inconclusive; KB-3-1 tox: inactive

How did N=c1c(C(=O)NCC2CCCO2)cc2c(=O)n3ccccc3nc2n1Cc1ccco1 (stereo not given) do in these assays?
HT1080 IDH1KD tx: inactive; KB-V1 cytotox: inactive; MCF10A rerep: inconclusive; SW480 rerep: 21µM; HT1080-NT tox: inactive; KB-3-1 tox: inactive

Results for Cc1nc(-c2ccccc2)sc1-c1ccc(SCC(=O)NCc2ccc(F)cc2)nn1 ?
KB-V1 cytotox: inconclusive; KB-3-1 tox: inactive
